Screening results (PubChem BioAssay)
FBPA Giardia inh – inhibitors of Giardia lamblia fructose-1,6-bisphosphate aldolase; A8B2U2; purified Giardia FBPA; Potency, µM (highest dose often 59.6 µM), for inactives: at the highest dose activity, negative = inhibition, actives largely listed as inhibitors; 290,000 compounds, 0.71% hits; AID 2451; also: potency is read from the fitted curve at half-maximal effect; % is scaled to controls: 0 for no effect and ±100 for the full control effect; nearly all actives have a fitted effect of over 55% in size
Target sequence (A8B2U2 whole entry, looked up): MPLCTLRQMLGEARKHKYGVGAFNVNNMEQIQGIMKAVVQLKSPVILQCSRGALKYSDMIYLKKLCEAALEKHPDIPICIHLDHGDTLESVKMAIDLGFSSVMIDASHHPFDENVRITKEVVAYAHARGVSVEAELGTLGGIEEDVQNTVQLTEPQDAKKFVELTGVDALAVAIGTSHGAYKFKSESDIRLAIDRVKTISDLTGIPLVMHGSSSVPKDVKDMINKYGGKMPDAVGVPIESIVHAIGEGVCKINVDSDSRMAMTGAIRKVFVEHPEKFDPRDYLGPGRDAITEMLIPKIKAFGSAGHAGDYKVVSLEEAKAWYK
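40 nM FBPA preincubated 10 min at RT with compound (up to 57.5 uM final), then substrate plus GAPDH/TPI/NAD/arsenate coupling and diaphorase/resazurin added. Fluorescence read after 20 min at RT, 525/598 nm.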
Pf growth 96h – inhibits malaria parasite growth, 96 h; 320,000 compounds, 6.9% hits; P. falciparum luciferase reporter growth, 96 h; AID 504834; Potency, µM (titrated, usually from 28.7 µM), inactives show top-dose activity change, negative = inhibition, usual class: inhibitors; also: potency is read from the fitted curve at half-maximal effect; % is scaled to controls: 0 for no effect and ±100 for the full control effect
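Cell-based qHTS: luciferase-tagged P. falciparum in erythrocytes (2% hematocrit, 0.05% parasitemia final) incubated with compounds for 96 hours, 37 C, 5% CO2; luciferase detection reagent then added and luminescence measured.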
NS1 inh – influenza NS1 inhibition. 270,000 compounds, 0.4% hits. Potency, µM (doses to about 46.1 µM), for inactives: top-dose activity, positive = more growth; calls by dose curve; also: potency is read from the fitted curve at half-maximal effect; actives are rising curves; nearly all actives have a fitted effect of over 50% in size
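In this qHTS, NS1 from influenza A is expressed in budding yeast, where it slows growth. Cells are switched from glucose to 2% galactose medium (pH 6.0, -URA), treated with compound, and growth recovery is read at OD600.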
CHX counter – counter-screen hit for Shiga toxin inhibitors, cycloheximide. cell reporter, cycloheximide protein synthesis inhibition counterscreen. max response, %. 300,000 compounds, 12% hits. AID 2314; in the data active = max response mostly above about 13%, no sharp cut-off; inactive = mostly below about 14%; also: read at 38.3 µM for the half of the compounds with a filed dose; 0% is about no effect
Pf growth 48h – P. falciparum growth inhibition at 48 hours (one generation); P. falciparum luciferase growth in erythrocytes, 48 h; Potency, µM (highest dose often 28.7 µM), for inactives: at the top dose activity change, negative = inhibition, most hits filed as inhibitors; 310,000 compounds, 5.9% hits; also: potency is read from the fitted curve at half-maximal effect; % is scaled to controls: 0 for no effect and ±100 for the full control effect
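First compound was added to culture medium, then infected red cells at 0.1% parasitemia and 2% hematocrit (final). After incubation at 37 C under 5% CO2, luciferase detection reagent was dispensed and light output recorded.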
Shiga inhibitor – inhibitors of Shiga toxin in Vero cells | Vero cells, Shiga toxin protein synthesis inhibition reporter | inhibition, % at 38.7 µM | AID 2315 | 290,000 compounds, 9.2% hits; in the data active = inhibition mostly above about 28%, no sharp cut-off; inactive = mostly below about 43%; also: 0% is about no effect
* = called active by the depositor; [ ] = dose if it differs, or a comment. Shown are actives, neighbours in structure and some others; about 21% of the full set was active somewhere. Unless noted, calls follow the shape of the dose curve; as a rule, active = well fitted curve in the direction sought with a large enough effect; inconclusive = small, poorly fitted or top-dose-only effect, or another doubt; inactive = no such curve, though single readings can be large; an effect the other way counts as inactive or inconclusive.

COC(=O)C1(CO)NC(c2ccc(C)cc2)C2C(=O)N(c3ccccc3)C(=O)C21 (stereo unspecified) was read as FBPA Giardia inh 8%, Pf growth 96h -15%, NS1 inh 15%, CHX counter -2, Pf growth 48h -4% and Shiga inhibitor -4.
For COc1cc(NC(=O)c2csc(N)n2)cc(C(=O)Nc2cccc(C(F)(F)F)c2)c1 the results were FBPA Giardia inh -5%, Pf growth 96h inconclusive, NS1 inh inconclusive, CHX counter 7, Pf growth 48h 12µM* and Shiga inhibitor 21.
Screening O=C(CCc1ccccc1)Nc1nnc(-c2ccc3c(c2)OCCO3)o1 returned FBPA Giardia inh -2%, Pf growth 96h 66%, CHX counter 18, Pf growth 48h 1% and Shiga inhibitor 47.
Cc1ccc(NC(=O)c2ccn(C)n2)c(Br)c1 was read as FBPA Giardia inh 0%, Pf growth 96h 5%, NS1 inh -2%, CHX counter 81*, Pf growth 48h 423% and Shiga inhibitor 163*.
Screening COc1ccc(C(=O)c2nc3ccccc3n2C(C)C)cc1 returned FBPA Giardia inh -22%, Pf growth 96h 35%, NS1 inh -3%, CHX counter -3, Pf growth 48h -12% and Shiga inhibitor -4.
Screening COc1ccc(-c2csc3nc(C)nc(N4CCC(C)CC4)c23)cc1OC returned FBPA Giardia inh -12%, Pf growth 96h -22%, CHX counter 0, Pf growth 48h -6% and Shiga inhibitor -6.
CC(C)NC(=O)N1CC2(CCN(S(=O)(=O)c3ccccc3)CC2)C1 was read as FBPA Giardia inh 8%.
Screening O=C(Nc1ccccc1F)c1ccc(Cn2cc(Cl)cn2)cc1 returned FBPA Giardia inh 3%, Pf growth 96h 19%, NS1 inh -6%, CHX counter 28*, Pf growth 48h 44% and Shiga inhibitor 50.
O=C(CNC(=O)c1ccccc1F)NCC(c1cccs1)N1CCOCC1 (stereo unspecified) was read as Pf growth 96h 1% and Pf growth 48h 54%.
Cc1cccnc1NC(=O)c1ccc2nc(N)sc2c1 was read as FBPA Giardia inh -1%, Pf growth 96h 12%, NS1 inh 0%, CHX counter 28* and Shiga inhibitor 73*.
Screening Cc1ccc(C(=O)Nc2nnc(-c3ccco3)o2)cc1 returned FBPA Giardia inh 18%, Pf growth 96h inconclusive, NS1 inh -1%, CHX counter 44*, Pf growth 48h 89% and Shiga inhibitor 18.
COC(=O)c1c(NC(=O)C2CCCCC2)sc2c1CCN(C(C)C)C2 was read as FBPA Giardia inh inconclusive, Pf growth 96h inconclusive, NS1 inh -1%, CHX counter -1, Pf growth 48h inconclusive and Shiga inhibitor -6.
For Cc1ccccc1NC(=O)c1ccc2ccccc2c1 the results were FBPA Giardia inh 16%, Pf growth 96h 0%, NS1 inh -16%, CHX counter 30*, Pf growth 48h -25% and Shiga inhibitor 92*.
Screening COc1ccc(C2CC(=O)OC3=C2C(=O)CC(C)(C)C3)c(OC)c1 (stereo unspecified) returned FBPA Giardia inh 0%, Pf growth 96h inconclusive, CHX counter -4, Pf growth 48h 10µM* and Shiga inhibitor -9.
Clc1ncccc1-c1nnn(-c2ccccc2)n1 was read as FBPA Giardia inh 4%, Pf growth 96h 153%, NS1 inh -7%, CHX counter 50*, Pf growth 48h 366% and Shiga inhibitor 56*.
Screening CCCCc1ccc(NC(=O)COCC)cc1 returned FBPA Giardia inh -1%, NS1 inh -5%, CHX counter 50*, Pf growth 48h inconclusive and Shiga inhibitor 44*.
For CCC(C)(C)NC(=O)CN(C(=O)CCC(=O)Nc1nccs1)c1cccc(C)c1C the results were FBPA Giardia inh 15%, Pf growth 96h 1%, NS1 inh 18%, CHX counter -1, Pf growth 48h 13µM* and Shiga inhibitor -6.
For COc1cccc(C(=O)Nc2nc3ccccc3[nH]2)c1 the results were FBPA Giardia inh -16%, Pf growth 96h -71%, NS1 inh -6%, CHX counter 27* and Shiga inhibitor 29.
COc1ccc2cnnc(SCC(=O)Nc3ccccc3)c2c1OC was read as FBPA Giardia inh 3%, Pf growth 96h 56%, NS1 inh 9%, CHX counter 1, Pf growth 48h 17% and Shiga inhibitor -5.
Cc1[nH]nc(SCC(=O)N2CCC(C)CC2)c1[N+](=O)[O-] was read as FBPA Giardia inh -21%, Pf growth 96h -25%, NS1 inh 4%, CHX counter 17* and Shiga inhibitor 18.
Screening CCOc1ccc(CNC(=O)c2cc3oc4ccccc4c3n2C)cc1 returned FBPA Giardia inh 3%, NS1 inh -30%, CHX counter 13, Pf growth 48h 12% and Shiga inhibitor 33.
For C=CC[C@@H]1C=C[C@@H](O/N=C2/[C@H]3O[C@@H]3[C@@H](O)[C@H]3[C@H]2CCn2c(=O)n(-c4ccccc4)c(=O)n23)[C@@H](CO)O1 the results were FBPA Giardia inh 0%[12.9 µM].
For Cc1nc(C(=O)NNC(=O)Nc2ccccc2)cs1 the results were FBPA Giardia inh -7%, Pf growth 96h 25%, NS1 inh 1%, CHX counter 13*, Pf growth 48h 9% and Shiga inhibitor 18.
For CCCCc1nc2c(c3c1C[C@H](C)OC3)CN(S(=O)(=O)c1ccc(NC(C)=O)cc1)CC2 the results were FBPA Giardia inh 5%[12.9 µM].
`CC(C)(C)OC(=O)N1CCC(CC2CC(c3ccc(Cl)cc3)=NO2)(C(=O)NCC2CCCCC2)CC1` (stereo unspecified) gave FBPA Giardia inh 5%, Pf growth 96h inconclusive, NS1 inh 28%, CHX counter 32*, Pf growth 48h -69% and Shiga inhibitor 47*.
For COc1ccc(N2CCN(S(=O)(=O)/C=C/c3ccccc3)CC2)cc1 the results were FBPA Giardia inh 6%, Pf growth 96h 1%, NS1 inh -35%, CHX counter -3, Pf growth 48h 11% and Shiga inhibitor -6.
For COC(=O)/C=C/c1ccc(-n2cncn2)cc1 the results were FBPA Giardia inh 7%, Pf growth 96h inconclusive, CHX counter 23*, Pf growth 48h 51% and Shiga inhibitor 32.
Screening CC(=O)C1C(=O)c2c(cccc2[N+](=O)[O-])C1=Nc1ccc(S(N)(=O)=O)cc1 (stereo unspecified) returned FBPA Giardia inh -16%, Pf growth 96h 5%, NS1 inh 3%, CHX counter 30*, Pf growth 48h 1% and Shiga inhibitor 41.
Screening CCn1c(CNC(=O)C2CCCCC2)cc2cc(C)ccc21 returned FBPA Giardia inh 12%, Pf growth 96h 94%, NS1 inh 9%, CHX counter -5, Pf growth 48h 0% and Shiga inhibitor 12.
